Inconclusive results are not listed. A number with no mark means an inactive call. Activity calls are given as the source filed them. Calls follow the shape of the dose curve; as a rule, active = well fitted cell-killing curve with a large enough effect; inconclusive = small, poorly fitted or top-dose-only effect, or effect the other way; inactive = no such curve, though single readings can be large or run the other way.
Potency is read from the fitted curve at half-maximal effect.

The assay is described as follows: Quantitative High-Throughput drug screen in 47 multiple myeloma cell lines against the NCATS MIPE library collection: L363_DSMZ cell viability assay (AID 1918984). Also: nearly all actives have a fitted effect of over 40% in size. The following applies: L363 myeloma viability, CellTiter-Glo ATP luminescence, 48 h; series mostly up to 45.8 µM; viability (% of control): at the top concentration. The source says: PI: Beverly A. Mock Ph.D.
Laboratory of Cancer Biology and Genetics,
Center for Cancer Research, National Cancer Institute,
National Institute of Health, Bethesda, Maryland
Drug resistance and disease progression are common in multiple myeloma (MM) patients, underscoring the need for new therapeutic combinations. […] We hypothesized that effective combinations would reduce MYC expression and enhance p16 activity. […] These preclinical data identify potentially useful drug combinations for evaluation in drug-resistant MM and reveal potential mechanisms of combined drug sensitivity.
Described herein is the primary MIPE qHTS used to cherrypick compounds. Validated compounds were then further tested for potential synergistic activiy.
[1] Peat TJ, Gaikwad SM, Dubois W, Gyabaah-Kessie N, Zhang S, Gorjifard S, Phyo Z, Andres M, Hughitt VK, Simpson RM, Miller MA, Girvin AT, Taylor A, Williams D, D'Antonio N, Zhang Y, Rajagopalan A, Flietner E, Wilson K, Zhang X, Shinn P, Klumpp-Thomas C, McKnight C, Itkin Z, Chen L, Kazandijian D, Zhang J, Michalowski AM, Simmons JK, Keats J, Thomas CJ, Mock BA. Drug combinations identified by high-throughput screening promote cell cycle transition and upregulate Smad pathways in myeloma. Cancer Lett. 2023 Aug 1;568:216284. doi: 10.1016/j.canlet.2023.216284. Epub 2023 Jun 24. PMID: 37356470; PMCID: PMC10408729.
SEQUENCE No. (e.g., 1, 2, 3, etc.); […] (e.g., Cells, Incubation, Reagent, etc.); VALUE and DESCRIPTION.
1; Cells; 5 uL; white, solid bottom 1536-well Greiner assay plate.
2; Compounds; 23 nL; Kalypsis pin tool (Wako USA) equipped with a 1536-well pin head to transfer to the assay plates.
3; Incubation; 48 hours; 37C incubation.
4; Reagent;5uL; CellTiter Glo (Promega).
5; Detector; 425V; Luminescence; Viewlux PerkinElmer.
NOTES (numbers refer to Sequence numbers above)
1. The cell-based screening methods employed in this study were like those previously published. Briefly, the corresponding myeloma cell lines were screened in 1,536-well plates with 500 cells, 5-uL per well for inhibition of cell viability (assessed by measuring ATP levels with CellTiterGlo).
2. NCATS MIPE 4.0 library of approved and investigational drugs were added using the Kalypsis pin tool. Wells treated with DMSO only for 100% viability and media only for 0% viability were used as controls.
3. The assay plates were covered and incubated for 48 hours in a 37C, 5% CO2 incubator with controlled humidity.
4. After 48 hours, CellTilter-GloTM luminescent substrate mix (Promega) reagent was added to the assay plate and plates we incubated for 5 min at room temperature.
5. Signal was measured as median relative luminescence units on a ViewLux (PerkinElmer) multiplate reader.
[1] Heske CM, Davis MI, Baumgart JT, Wilson K, Gormally MV, Chen L, Zhang X, Ceribelli M, Duveau DY, Guha R, Ferrer M, Arnaldez FI, Ji J, Tran HL, Zhang Y, Mendoza A, Helman LJ, Thomas CJ. Matrix Screen Identifies Synergistic Combination of PARP Inhibitors and Nicotinamide Phosphoribosyltransferase (NAMPT) Inhibitors in Ewing Sarcoma. Clin Cancer Res. 2017 Dec 1;23(23):7301-7311. doi: 10.1158/1078-0432.CCR-17-1121. Epub 2017 Sep 12. PMID: 28899971; PMCID: PMC6636827.
Background: ATP-based viability assays read luminescence as a measure of living cells.
In the case of `CN(C)C(=O)C(CCN1CCC(O)(c2ccc(Cl)cc2)CC1)(c1ccccc1)c1ccccc1`, the “viability (% of control)” value is 134%.

In the case of `CC1(CN2CCC(n3c(=O)[nH]c4ccccc43)CC2)OCc2ccccc2-n2cccc21` (stereo not given), the “viability (% of control)” value was 70.5%. For the compound `CC(C)Cc1ccc(C(C)C(=O)O)cc1` (stereo not given), the “viability (% of control)” value is 69.7% [at 23.2 µM]. With `O=C(C1CCCCC1)N1CC(=O)N2CCc3ccccc3C2C1` (stereo not given), the “viability (% of control)” value was 95.9%. Regarding `NC(CO)C(=O)NNCc1ccc(O)c(O)c1O` (stereo not given), the “viability (% of control)” value was 88.1%. Consider `CN1C(C(=O)Nc2ccccn2)=C(O)c2ccccc2S1(=O)=O`, for which the “viability (% of control)” value was 72.9%.

For `CC(=O)OCC(CCn1cnc2cnc(N)nc21)COC(C)=O`, the “viability (% of control)” value is 93.8%. On to `CC(CCc1ccc(O)cc1)NCCc1ccc(O)c(O)c1` (stereo not given), for which the Potency was 18.7 µM (active). `COc1ccccc1OCC(O)CN1CCN(CC(=O)Nc2c(C)cccc2C)CC1` (stereo not given): the “viability (% of control)” value is 89.8%.

For the compound `COc1ccc(C2CNC(=O)C2)cc1OC1CCCC1` (stereo not given), the “viability (% of control)” value is 131%.

As to `O=C(c1ccc(F)cc1)C1CCN(CCn2c(=O)[nH]c3ccccc3c2=O)CC1`, the “viability (% of control)” value is 101%. On to `N[C@@H](Cc1c[nH]c2ccc(O)cc12)C(=O)O`, for which the “viability (% of control)” value is 106%. As for `COc1cc2c(c(OC)c1OC)-c1ccc(OC)c(=O)cc1[C@@H](NC(C)=O)CC2`, the “viability (% of control)” value was 4.53%. With `C[C@@H]1CC(=O)NN=C1c1ccc(NN=C(C#N)C#N)cc1`, the “viability (% of control)” value was 90.4%. Turning to `O=C1c2c(O)ccc(O)c2C(=O)c2c(NCCNCCO)ccc(NCCNCCO)c21`, the Potency is 2.35 µM (active).

In the case of `Cc1cc(C(C)(C)C)c(O)c(C)c1CC1=NCCN1`, the “viability (% of control)” value was 126%. Regarding `CS(=O)(=O)CCNCc1ccc(-c2ccc3ncnc(Nc4ccc(OCc5cccc(F)c5)c(Cl)c4)c3c2)o1`, the Potency was 9.35 µM (active). Regarding `NC(=O)OCC(COC(N)=O)c1ccccc1`, the “viability (% of control)” value was 97.6%.

Take `CS(=O)(=O)Nc1ccc([N+](=O)[O-])cc1Oc1ccccc1`: the “viability (% of control)” value was 92.8%. For the compound `CN(C)CCC=C1c2ccccc2C=Cc2ccccc21`, the “viability (% of control)” value is 103%.

For the compound `CN1CCN(CCCN2c3ccccc3Sc3ccc(Cl)cc32)CC1`, the Potency is 3.32 µM (active). For the compound `CC(C)NCC(O)c1ccc(O)c(O)c1` (stereo not given), the Potency was 1.87 µM (active). Consider `CN(C)CCCN1c2ccccc2CCc2ccc(Cl)cc21`, for which the Potency was 16.6 µM (active). As to `CCc1cccc2c3c([nH]c12)C(CC)(CC(=O)O)OCC3` (stereo not given), the “viability (% of control)” value is 131%.

For `CC(C)(C)C(=O)Oc1ccc(S(=O)(=O)Nc2ccccc2C(=O)NCC(=O)O)cc1`, the “viability (% of control)” value is 93.5%.

`COc1nc(C)nc(Cl)c1NC1=NCCN1`: the “viability (% of control)” value is 100%. On the same count and under the same terms, in the case of `COc1cc2nc(N3CCN(C(=O)C4COc5ccccc5O4)CC3)nc(N)c2cc1OC` (stereo not given) it was 108%; in that of `CN(C)c1nc(N(C)C)nc(N(C)C)n1`, 76.2%. For `CNCCCC12CCC(c3ccccc31)c1ccccc12`, the Potency was 16.6 µM (active). `Cc1ccc(-c2cc(C(F)(F)F)nn2-c2ccc(S(N)(=O)=O)cc2)cc1`: the “viability (% of control)” value was 83.6%. Take `CN(CCOc1ccc(NS(C)(=O)=O)cc1)CCc1ccc(NS(C)(=O)=O)cc1`: the “viability (% of control)” value was 94%.

For the compound `C[C@](N)(Cc1ccc(O)c(O)c1)C(=O)O`, the “viability (% of control)” value was 77.1%.

Take `CN1C2CCC1CC(OC(=O)C(CO)c1ccccc1)C2` (stereo not given): the “viability (% of control)” value is 98.6%. On to `Clc1ccc2c(c1)C(N1CCNCC1)=Nc1ccccc1O2`, for which the “viability (% of control)” value is 103%.

Consider `NC(=O)NO`, for which the Potency is 5.9 µM (active).

For the compound `NS(=O)(=O)c1cc2c(cc1Cl)NCNS2(=O)=O`, the “viability (% of control)” value is 91.6%. Take `COC(=O)Nc1nc2ccc(C(=O)c3cccs3)cc2[nH]1`: the Potency was 0.001 µM (active). On to `Clc1ccc(C(c2ccccc2Cl)C(Cl)Cl)cc1` (stereo not given), for which the “viability (% of control)” value is 91%. As for `CN1CCC(=C2c3ccccc3CC(=O)c3sccc32)CC1`, the Potency is 23.5 µM (active). Turning to `NCCCCCC(=O)O`, the “viability (% of control)” value is 116%.

The record behind these values is PubChem BioAssay (NCATS).
